# Compound activity: PubChem BioAssay, National Center for Advancing Translational Sciences (NCATS)
# The list is not random: actives were taken first. Their share in the collection is about 2.7%.
# HepG2 viability = qHTS for Inhibitors of TGF-b: Cytotox Counterscreen. HepG2 CAGA-GFP viability, ATP luminescence, 18 h. Potency, µM (titrated, usually from 46.1 µM), inactives show top-dose activity change, negative = cytotoxicity, actives largely listed as cytotoxic. 410,000 compounds, 0.76% hits. AID 588856, 2011
#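 CellTiter-Glo luminescence gave cytotoxicity after 18 hours at 37 degrees C. The cells were HepG2 CAGA-GFP in 1% FBS DMEM, stimulated with 500 pg/mL TGF-beta after compound addition. %Activity was normalised to no-cell wells (complete cell-killing) and DMSO (no toxicity), and curves were fitted and classified.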
# ATXN2 expr inh = Primary qHTS for Inhibitors of ATXN expression; HEK-293 ATXN2-luciferase reporter, luminescence, 24 h; Potency, µM (top dose mostly 57 µM), without a hit: top-dose activity change, negative = inhibition, most hits filed as inhibitors; 360,000 compounds, 0.72% hits; note: % is set by controls: 0 for no effect and ±100 for the full control effect; nearly all actives have a fitted effect of over 55% in size
#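 ATXN2-luciferase reporter cells (luciferase flanked by upstream and downstream ATXN2 gene portions) were treated 24 h at 37 °C with compounds at up to 57 uM. SteadyGlo luminescence gave expression; GF-AFC fluorescence gave viability.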
# S2 tox = Viability Counterscreen for Primary qHTS for Inhibitors of ATXN expression; Potency, µM (series often up to 56.7 µM), most hits filed as cytotoxic; S2 cells (HEK-293 line with an ATXN2-luciferase reporter) viability, CellTiter-Fluor protease fluorescence, 24 h; AID 651635, 2014; 400,000 compounds, 0.49% hits; note: nearly all actives have a fitted effect of over 40% in size
# TGFb inhibitor = qHTS for Inhibitors of TGF-b. Potency, µM (top dose mostly 46.1 µM), for inactives: at the highest dose activity, negative = inhibition, hits mostly inhibitors. HepG2 CAGA-GFP TGF-b/SMAD3 reporter, GFP fluorescence, 18 h; TGF-beta stimulated, 500 pg/mL final. 410,000 compounds, 1.2% hits; note: % is set by controls: 0 for no effect and ±100 for the full control effect; nearly all actives have a fitted effect of over 65% in size
#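 Inhibition of TGF-beta-driven CAGA-GFP reporter expression in HEPG2 cells is measured by cellular GFP fluorescence after 18 h stimulation with 500 pg/mL recombinant TGF-beta in 1% FBS medium at 37 degrees C.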
# ALOX12 inh = Primary qHTS assay for inhibitors of human arachidonate 12S-lipoxygenase (ALOX12): Round 2. purified 12hLO, xylenol orange hydroperoxide absorbance. Polyunsaturated fatty acid lipoxygenase ALOX12 (Homo sapiens), P18054. Potency, µM (series often up to 108 µM), for the others: at the top dose activity change, negative = inhibition, usual class: inhibitors. 580,000 compounds, 1.1% hits; note: % is set by controls: 0 for no effect and ±100 for the full control effect
# Target sequence (P18054 whole entry, looked up): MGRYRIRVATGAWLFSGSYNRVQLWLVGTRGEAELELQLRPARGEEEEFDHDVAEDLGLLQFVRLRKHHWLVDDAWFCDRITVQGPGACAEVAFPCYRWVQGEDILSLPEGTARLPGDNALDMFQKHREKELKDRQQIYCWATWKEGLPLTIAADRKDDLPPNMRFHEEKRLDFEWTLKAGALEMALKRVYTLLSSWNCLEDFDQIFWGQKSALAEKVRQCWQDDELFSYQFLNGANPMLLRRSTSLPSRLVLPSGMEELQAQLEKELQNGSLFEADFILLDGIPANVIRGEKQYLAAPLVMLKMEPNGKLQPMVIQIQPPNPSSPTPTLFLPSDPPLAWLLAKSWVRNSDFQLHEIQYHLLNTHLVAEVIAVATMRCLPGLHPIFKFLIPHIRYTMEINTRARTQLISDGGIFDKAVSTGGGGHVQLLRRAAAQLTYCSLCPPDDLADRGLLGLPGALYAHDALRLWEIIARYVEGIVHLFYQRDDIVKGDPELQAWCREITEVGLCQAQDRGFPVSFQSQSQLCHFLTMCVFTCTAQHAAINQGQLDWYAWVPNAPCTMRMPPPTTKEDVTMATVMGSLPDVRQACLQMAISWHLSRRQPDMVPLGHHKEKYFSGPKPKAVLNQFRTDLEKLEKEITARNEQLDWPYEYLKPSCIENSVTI
#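 Purified human 12hLO at 150 nM in 25 mM Hepes, 0.01% Triton X-100, pH 7.0, preincubated 15 min at room temperature with compound. Reaction started with 40 uM arachidonic acid, 30 min at room temperature. Hydroperoxide measured by Fe-xylenol orange, 573/405 nm absorbance ratio.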
# * marks the source's active call; other numbers are inactive results; i = inactive; ? = inconclusive; . = no result shown; ! = not confirmed by another sample; [ ] = dose if it differs, or a comment. Calls come from the whole dose curve; as a rule, active = well fitted curve in the direction sought with a large enough effect; inconclusive = small, poorly fitted or top-dose-only effect, or another doubt; inactive = no such curve, though single readings can be large; an effect the other way counts as inactive or inconclusive. Potency is the fitted concentration of half-maximal effect.
SMILES,HepG2 viability,ATXN2 expr inh,S2 tox,TGFb inhibitor,ALOX12 inh
CC(=O)c1sc(NC(=O)C2(F)C(F)(F)C(F)(F)C(F)(F)C(F)(F)C2(F)F)nc1C,-46.4%,6.31µM*,?,2.82µM*,-4.5%[57.4 µM]
CCOC(=O)C1CCCN(C(=O)c2cc(-c3ccco3)nc3ccccc23)C1 (configuration not stated),-27.1%,3.5%,i,0.5%,8.91µM*
C(=N\N=C(c1ccccc1)c1ccccc1)/c1cccs1,.,.,.,.,50.4%
Cc1ccc2c(CNCc3ccc(C)o3)c(C(=O)O)n(Cc3ccc(F)cc3)c2c1,-45.4%,?,.,-28.7%,-21.0%
O=C(N/N=C\c1ccccn1)c1ccccc1O,3.16µM*,-54.1%,i,?,2.2%
N#CC(=Cc1ccc(O)c(O)c1)C(=O)NCc1ccccc1,-25.8%,15.6%,.,3.3%,27.2%[57.4 µM]
Cc1ccc(C(C)C)c(OCc2n[nH]c(=S)n2Cc2ccc(Cl)cc2)c1,.,.,.,.,28.2µM*
CCOc1ccccc1NC(=O)CSc1ncc(S(=O)(=O)c2ccc(C)c(C)c2)c(N)n1,-21.4%,1.5%,i,8.91µM*,-11.9%
C#CCOCCOCCOCCNc1nc(N2CCN(C(=O)[C@H](CCCCN)n3cc(CCCC)nn3)CC2)nc(N2CCN(C(=O)[C@H](CCCCN)n3cc(CCCC)nn3)CC2)n1,8.0%,3.9%,i,12.4%,?
C[C@H](CO)N1C[C@H](C)[C@@H](CN(C)Cc2ccc3c(c2)OCO3)Oc2c(NS(=O)(=O)c3cn(C)cn3)cccc2C1=O,3.0%,8.0%,i,?,0.8%
CCN(CC)CCCn1c(-c2ccc(COc3cc(C)ccc3Cl)cc2)n[nH]c1=S,.,.,.,.,35.5µM*
CN(CC1CCCN(CCc2cccc(C(F)(F)F)c2)C1)C(=O)c1cc2ccccc2o1 (configuration not stated),-82.3%,.,?,12.6µM*,?
OC1CC2CCC(C1)N2CCCN1c2ccccc2Sc2ccc(Cl)cc21 (configuration not stated),22.4µM*,11.2µM*,15.8µM*,?,?
O=C(CCc1nc2ccccc2oc1=O)OCc1cccc(C(F)(F)F)c1,.,.,.,.,1.9%
COc1ccccc1-n1cnnc1SC(C)C(=O)c1ccc(F)cc1 (configuration not stated),.,.,.,.,-25.3%
O=C(c1ccc2c(c1)CCN2S(=O)(=O)c1ccccc1)N1CCN(c2cccc(Cl)c2)CC1,0.0%,-13.3%,i,-28.5%,-7.9%
Cc1ccc2c(c1)-c1c(cnc3cc(-c4ccc(Cl)cc4)nn13)CO2,6.7%,-4.2%,i,0.0%,-19.7%
S=C(NCc1ccco1)Nc1cc(-c2ccccc2)[nH]n1,-12.3%,4.5%,i,-18.9%,5.01µM*
Cc1cccc(NC(=S)N/N=C2/CCCC(C)C2)c1 (configuration not stated),.,.,.,.,35.5µM*
COC(=O)c1c(C)[nH]c(-c2csc(NC3CC3)n2)c1C,.,.,.,.,31.6µM*
COCCCN1C(=O)c2[nH]nc(-c3ccccc3O)c2C1c1ccc(OCc2ccccc2)cc1 (configuration not stated),-111.7%,.,.,20µM*,-8.4%
CCOc1cc(C2C(C#N)=C(N)Oc3cc4c(cc32)OCO4)cc(Br)c1OC (configuration not stated),.,.,.,.,43.6%
O=Cc1cc(N=Nc2ccccc2Cl)ccc1O,-16.7%,-32.4%,33.6µM*,?,?
Oc1ccc(C[C@H]2CNC(=S)N2CC2CCCN2C[C@H](Cc2ccc(O)cc2)N2C[C@H](Cc3ccccc3)N(CCc3ccccc3)C2=S)cc1 (some centres not stated),-5.8%,?,i,?,-5.4%
Cc1ccccc1-n1nnnc1SCC(=O)N(Cc1ccco1)C1=CCCCC1,.,.,.,.,8.91µM*
SMILES,HepG2 viability,ATXN2 expr inh,S2 tox,TGFb inhibitor,ALOX12 inh
CSc1nnc2c(n1)OC(c1ccc3c(c1)OCO3)N(C(C)=O)c1ccc(Br)cc1-2 (configuration not stated),.,.,.,.,-18.8%
CCOc1ccc(S(=O)(=O)[C@H]2CS(=O)(=O)C[C@@H]2N2CCC3(CC2)OCCO3)cc1,.,.,.,.,-36.1%
COc1cc(OC)c(Nc2c3c(nc4nc(-c5cccs5)nn24)CCCC3)cc1Cl,-30.0%,-23.1%,28.2µM*,?,-12.7%
Cc1cccc(NC(=S)Nc2ccc(Oc3ccccc3)cc2)n1,-6.4%,-2.9%,i,?,10µM*
C[C@@H]1CCCCO[C@H](CN(C)Cc2ccc(C(F)(F)F)cc2)[C@H](C)CN([C@@H](C)CO)C(=O)c2cc(NC(=O)Cc3ccccc3)ccc2O1,-46.1%,0.0%,12.6µM*,?,-14.1%
Brc1ccc(/C=N/Nc2ccccc2)cc1,-11.8%,19.0%,i,-14.1%,44.7µM*
COc1ccc2[nH]c(CNC(=O)C(c3ccc(F)cc3)N(C)C)cc2c1 (configuration not stated),.,.,.,.,0.2%
CCCCC1Cc2[nH]c(=S)[nH]c(=O)c2C(c2cccc3ccccc23)O1 (configuration not stated),.,14.4%,?,.,12.6µM*
CCN(CC)S(=O)(=O)c1cccc(C(=O)N/N=C/c2ccc(O)c(O)c2O)c1,-40.2%,-25.1%,i,?,?
COc1cc(OC)c2c(c1C(CCN1CCCC1)c1ccc(N(C)C)cc1)OC(=O)CC2c1ccc(N(C)C)cc1 (configuration not stated),-26.1%,.,.,0.1%,.
CCC(C)[C@@H](NC(=O)OC(C)(C)C)c1nnc(S(=O)(=O)Cc2cccc(C)c2)o1 (some centres not stated),-101.2%,?,.,8.91µM*,13.7%
CN(C)c1ccc(NCc2cccc(Br)c2)cc1,.,.,.,.,7.94µM*
Cc1nc2ccn(Cc3ccco3)c(=O)c2cc1C(=O)N1CCN(c2ccccc2F)CC1,-32.8%,.,.,?,-21.1%
COc1cc(/C=N/O)ccc1OCc1ccc(Cl)cc1,.,.,.,.,-7.3%
Cc1ccc(OC(C)C(=O)Nc2ccc3oc(C)nc3c2)cc1 (configuration not stated),.,.,.,.,-6.1%
C[n+]1c(/C=C/c2ccc(O)cc2)ccc2ccccc21,-72.8%,-12.0%,.,-24.9%,35.5µM*
Cc1sc2nc(SCC(=O)N3CCOCC3)[nH]c(=O)c2c1-c1ccccc1,-0.8%,8.4%,i,-2.7%,31.6µM*
O=C(NC1CCCC1)c1ccc(CSc2nc3ccncc3n2Cc2ccc(F)cc2)cc1,-37.1%,?,?,7.94µM*!,0.8%
COc1cc(C2CC(=O)N3CN(c4cccc(Cl)c4)CSC3=C2C#N)ccc1O (configuration not stated),.,.,.,.,17.8µM*
COc1ccc(N(Cc2ccccc2)C(=O)c2nc(S(C)(=O)=O)ncc2Cl)cc1,-109.4%,.,.,2µM*,4.0%
COCCCN1C(=O)C(O)=C(C(C)=O)C1c1cccc(F)c1 (configuration not stated),8.6%,-3.4%,i,-0.7%,7.94µM*
CC[n+]1c(C)ccc2ccccc21,.,.,.,.,15.8µM*
Cc1nnc(N2CCCC(C(=O)Nc3cccc(C(F)(F)F)c3)C2)c2nn(-c3ccccc3)c(C)c12 (configuration not stated),-82.7%,-20.4%,15.8µM*,?,-7.2%
CCn1c2ccccc2c2cc(/C=N/NC(=O)c3ccc(O)cc3)ccc21,10.2%,?,i,?,-2.4%
C#CCOCCOCCOCCNc1nc(N2CCN(C(=O)CCCCCCCCCCNC(=O)[C@H](CCCCN)n3cc(C)nn3)CC2)nc(N2CCN(C(=O)CCCCCCCCCCNC(=O)[C@H](CCCCN)n3cc(CCCC(=O)O)nn3)CC2)n1,8.4%,7.1%,i,?,.
C[C@@H]1CN([C@H](C)CO)C(=O)c2cccc(NC(=O)NC3CCCCC3)c2O[C@@H]1CN(C)C(=O)Nc1ccc(C(F)(F)F)cc1,17.8µM*,?,22.4µM*,?,.
CC(C)(C)C1CCC(OCC(O)CN(CCO)CCO)CC1 (configuration not stated),.,.,.,.,7.3%
